Sfp inh = blocks B. subtilis Sfp PPTase activity. Biochemical Sfp PPTase activity, qHTS. Potency, µM, for the others: largest response in the series, negative = inhibition, hits mostly inhibitors. 310,000 compounds, 3.5% hits. AID 1490;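 note: the enzyme is Sfp with the accession as filed and its product quenches rhodamine fluorescence; 0% = enzyme reaction without inhibitor and -100% = no enzyme wells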
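Buffer: 50 mM Hepes-Na pH 7.6, 10 mM MgCl2, 0.01% Nonidet P-40, 0.01% BSA. Enzyme 15 nM, pre-exposed to compound 15 min; substrates then added and fluorescence change tracked over 30 min.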
RORgamma inh = ROR gamma (mouse) transcription inhibition; Drosophila S2 Gal4-RORgamma UAS-luciferase reporter, 20 h; 310,000 compounds, 5.4% hits; Potency, µM (doses to about 53.6 µM), for the others: at the top dose activity change, negative = inhibition, most hits filed as inhibitors; note: nearly all actives have a fitted effect of over 60% in size
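Stably transfected Drosophila Schneider cells are the test system, with ROR gamma fused to Gal4 and luciferase under UAS control; luminescence is read after 20 hr of 700 uM copper sulfate induction at ambient temperature.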
ALDH1A1 inh = inhibitors of human aldehyde dehydrogenase 1A1. P00352. Purified ALDH1A1, NADH fluorescence, propionaldehyde substrate. Potency, µM (top dose mostly 75.3 µM), for the others: at the top dose activity, negative = inhibition, hits mostly inhibitors. 220,000 compounds, 7.3% hits; active = well fitted inhibition curve with a large enough effect, not every such curve was filed as active; inconclusive = small, poorly fitted or top-dose-only effect, or another doubt; inactive = no such curve, though single readings can be large or run the other way;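 note: plate controls were no enzyme wells and a reference inhibitor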
Target sequence (P00352 whole entry, looked up): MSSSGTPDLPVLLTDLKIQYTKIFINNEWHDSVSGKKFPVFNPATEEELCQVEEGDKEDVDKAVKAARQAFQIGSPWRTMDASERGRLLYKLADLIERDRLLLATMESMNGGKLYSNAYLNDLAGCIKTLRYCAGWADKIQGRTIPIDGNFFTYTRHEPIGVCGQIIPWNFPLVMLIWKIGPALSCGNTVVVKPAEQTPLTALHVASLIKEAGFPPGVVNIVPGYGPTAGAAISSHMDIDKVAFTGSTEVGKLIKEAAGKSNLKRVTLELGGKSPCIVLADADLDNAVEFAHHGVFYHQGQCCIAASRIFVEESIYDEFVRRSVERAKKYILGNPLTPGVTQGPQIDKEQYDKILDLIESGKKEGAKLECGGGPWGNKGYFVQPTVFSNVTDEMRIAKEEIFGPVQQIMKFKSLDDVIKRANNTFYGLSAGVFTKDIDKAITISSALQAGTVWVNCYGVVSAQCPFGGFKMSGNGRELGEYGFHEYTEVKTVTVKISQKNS
VP16 counter = counter-screen for ROR gamma inhibitors: Gal4-VP16 reporter; Potency, µM (series often up to 53.6 µM), without a hit: top-dose activity, negative = inhibition, usual class: inhibitors; 310,000 compounds, 3.5% hits; Drosophila S2 Gal4-VP16 UAS-luciferase, luminescence, 20 h; AID 2546;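 note: Gal4-VP16 expression switched on by copper sulfate through the metallothionein promoter; nearly all actives have a fitted effect of over 50% in size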
PLK1 PBD inh = inhibitors of human PLK1 polo-box domain binding; Plk1 PBD binding of FITC phosphopeptide, fluorescence polarization; Potency, µM, for inactives: max response, negative = inhibition, actives largely listed as inhibitors; 360,000 compounds, 2.8% hits; P53350; note: series mostly up to about 57 µM; nearly all actives have a fitted effect of over 65% in size
Active calls of the source: *; u = inconclusive; x = no result given; ! = not active in a repeat; [ ] = another dose, or the depositor's remark. Sampled rows, rich in hits. Any-hit rate of the full collection: about 12%. Unless noted, calls come from the whole dose curve; as a rule, active = well fitted curve in the direction sought with a large enough effect; inconclusive = small, poorly fitted or top-dose-only effect, or another doubt; inactive = no such curve, though single readings can be large; an effect the other way counts as inactive or inconclusive. Unless noted, % is set by controls: 0 for no effect and ±100 for the full control effect; potency is the fitted concentration of half-maximal effect.

SMILES | Sfp inh | RORgamma inh | ALDH1A1 inh | VP16 counter | PLK1 PBD inh
C[C@@H]1O[C@@H](O[C@H]2CC[C@]3(C=O)C4CC[C@]5(C)[C@@H](C6=CC(=O)OC6)CC[C@]5(O)[C@@H]4CC[C@]3(O)C2)[C@H](O)[C@H](O)[C@H]1O (stereo partly drawn) | 4% | 0% | 3% | -6% | x
CCCCC[C@@H](/C=C/C=C\CCCCCCCCCC(=O)O)OO | 2% | 0% | 0% | 0% | x
CC(C)CCNC(=O)CNC(=O)[C@@H](C)NC(=O)[C@@H](N)Cc1ccc(O)cc1 | 2% | -3% | x | -5% | x
CC1CCC2C(C)C(=O)OC3OC4(C)CCC1C32OO4 (stereo not drawn) | 89µM*! | -10% | u | 3% | -1%
CCN(CC)c1ccc(N=Cc2c(O)n(Cc3ccco3)c(=O)[nH]c2=O)cc1 | -10% | -12% | 10% | -5% | 54%
CN(C)c1c([N+](=O)[O-])cc(N2C(=O)C=CC2=O)cc1[N+](=O)[O-] | x | x | x | x | 3µM*
O=c1[nH]c(=O)n(Cc2ccco2)c(O)c1C=NCc1cccs1 | 50µM* | 15% | u | -5% | -9%
CCCSC(=O)Cl | x | 15% | -21% | 3% | x
Cc1cccc(N2C(=O)/C(=C/c3ccc(CN(CCC#N)S(C)(=O)=O)o3)C(=O)NC2=S)c1 | 13µM* | -19% | 20µM* | -1% | 7.5µM*
CC(C)NC(=O)N1CCC2(CC1)CCN(C(=O)Oc1ccccc1)CC2 | 15% | 21% | 8% | 10% | x
Cc1ccc(CNCCc2ccccc2F)cc1 | 6% | -1% | 1% | 4% | -1%
COC(=O)[C@@H]1[C@@H](O)[C@@]2(O)c3c(OC)cc(OC)cc3O[C@@]2(c2ccc(OC)cc2)[C@H]1c1ccccc1 | 10% | 0.4µM* | 9%[13.5 µM] | 0.1µM* | x
CNc1ccc2oc(C[C@H]3O[C@@]4(CC[C@H]3C)O[C@H]([C@H](C)C(=O)c3ccc[nH]3)[C@H](C)C[C@H]4C)nc2c1C(=O)O | -14% | -9% | u | 1.3µM* | u
C=Cn1ccnc1P(=S)(c1nccn1C=C)C1CCCCC1 | -2% | 10µM* | -14% | u | -6%
ClC(Cl)c1ccccc1 | x | 15% | -7% | 7% | x
CCn1c(O)c(C=NCc2cccs2)c(=O)[nH]c1=O | 24% | 36% | -2% | 20% | 15µM*
Oc1c(Cl)cccc1Cl | x | -2% | 15% | 6% | x
NC(=O)c1ccc(N=Cc2c(O)n(Cc3ccco3)c(=O)[nH]c2=O)cc1 | -9% | 17% | x | -2% | u
CN1CCN2c3ccc(N)cc3CC3(C(=O)NC(=O)NC3=O)C2C1 (stereo not drawn) | 22µM* | 1% | x | 3% | -6%
CCCOCCN(C(=O)CCl)c1c(CC)cccc1CC | 14% | -13% | x | 3% | x
N#Cc1c(/N=C/c2c(O)n(Cc3ccco3)c(=O)[nH]c2=O)sc2c1CCCC2 | 79µM* | 2% | 28µM* | -2% | 24µM*
Cc1cccc(N=Nc2ccc(N(C)C)cc2)c1 | -6% | 7.9µM* | x | 13µM* | 1%
Cc1cc(C)nc(N/N=C/C2=C(O)CC(c3ccccc3)CC2=O)n1 (stereo not drawn) | 11% | u | x | -19% | x
CN1C(=O)C(=Cc2ccc(Sc3ccccc3)o2)C(=O)N(C)C1=S | x | x | x | x | 2.7µM*
NC(=O)CNC(=O)[C@H](Cc1ccccc1)NC(=O)[C@H](CCCN=C(N)N)NC(=O)[C@@H](N)Cc1ccc(O)cc1 | 19% | x | 5% | x | x
SMILES | Sfp inh | RORgamma inh | ALDH1A1 inh | VP16 counter | PLK1 PBD inh
C[C@H](NC(=O)[C@@H](N)Cc1ccc(O)cc1)C(=O)NCC(=O)N(C)[C@@H](Cc1ccccc1)C(=O)NCCO | 5% | x | -1% | x | x
CCOc1cc(C2C(C#N)=C(N)Oc3c2c(=O)oc2ccccc32)ccc1OC(=O)c1cccs1 (stereo not drawn) | 50µM* | -6% | 18% | -20% | 6%
CC(Cl)(Cl)Cl | x | 0% | -2% | 1% | x
COc1cc([C@H]2c3cc4c(cc3[C@@H](O)[C@@H]3COC(=O)[C@H]23)OCO4)cc(OC)c1OC | 11% | -24%[16.9 µM] | -5%[20.9 µM] | -9%[17 µM] | x
NCC(CC(=O)O)c1ccc(Cl)s1 (stereo not drawn) | 24% | x | -3% | x | x
CC1CCC2[C@@H](C)C(=O)OC3O[C@]4(C)CCC1C32OO4 (stereo partly drawn) | x | x | x | x | 2%
C[C@@H]1C[C@H](C)C[C@H](C)[C@@H](O)CC(=O)O[C@H]([C@H]2CCC[C@H]2C(=O)O)C/C=C/C=C(/C#N)[C@H](O)[C@@H](C)C1 | 5% | 0.028µM* | x | u | x
O=C1NC(=S)NC(=O)C1Nc1ccc(Cl)cc1 | x | x | x | x | 3µM*
CC[C@@H]1CN2CCc3cc(OC)c(OC)cc3[C@@H]2C[C@@H]1C[C@H]1NCCc2cc(OC)c(OC)cc21 | 6% | 1.1µM* | -6% | -95% | x
Cc1ccc(Cn2ccc(NC(=O)c3cc(-c4ccco4)on3)n2)cc1 | -25% | 14% | 18µM* | 1% | -10%
Cc1ccc(N2C(=O)/C(=C/c3ccc(CN(CCC#N)S(C)(=O)=O)o3)C(=O)NC2=S)cc1C | 22µM* | -12% | 20µM* | -1% | x
NC[C@@H](Cc1ccccc1)P(=O)(O)O | x | x | 19%[13.5 µM] | x | x
Cc1c(C(=O)c2cccc3ccccc23)c2cccc3c2n1[C@@H](CN1CCOCC1)CO3 | 7% | -19% | u | -3% | x
CN(C)c1ncc(/C=C2/C(=O)NC(=S)N(C3CCCCC3)C2=O)cn1 | 45µM* | 5% | u | -8% | x
N#CC1(O)CCCCC1 | x | 23% | 28µM* | -6% | x
COc1ccc(/C=C/C2=CCN(C)CC2)cc1 | 0% | -25% | 25µM* | 3% | -12%
CC1(C)N(O)C(c2ccc(C(=O)O)cc2)=[N+]([O-])C1(C)C | u | 26% | -4% | 0% | x
Clc1ccc([C@@H](OCCN2CCCCC2)c2ccccc2)cc1 | 21% | 13%[2.98 µM] | 10%[20.9 µM] | 6%[17 µM] | x
CC(C)[C@]12O[C@H]1[C@@H]1O[C@]13[C@]1(O[C@H]1C[C@H]1C4=C(CC[C@@]13C)C(=O)OC4)[C@@H]2O | 33% | 0.32µM* | -1% | 0.4µM* | x
CCNc1cc(N2CCN(C)CC2)ccc1[N+](=O)[O-] | u | 6% | -2% | 4%[10 µM] | 3%
COc1ccccc1/C=C1/C(=N/O)C2CCN1CC2 | 16% | 22% | 16µM* | -12% | -2%
CN1CC[C@@H]2CN3CCc4cccc(c43)[C@H]2C1 | -9% | -10% | u | 9% | x
O=Cc1cn(Cc2cccc(F)c2)c2ccccc12 | -2% | 16% | 0.56µM* | -8% | -1%

Screening data deposited in PubChem by National Center for Advancing Translational Sciences (NCATS).
